Shown are actives, neighbours in structure and some others; about 3% of the full set was active somewhere.
SENP8 block-1: human SENP8 protease inhibitors, primary screen, biochemical, fluorescence, Nedd8 protein substrate, uHTS. Sentrin-specific protease 8 (Homo sapiens), Q96LD8. recombinant SENP8. inhibition, % at 20 µM. actives 0.64% (n = 360,000). AID 602440, 2012; in the data active = inhibition mostly above about 40%, no sharp cut-off; inactive = mostly below about 27%
Target sequence (Q96LD8 whole entry, looked up): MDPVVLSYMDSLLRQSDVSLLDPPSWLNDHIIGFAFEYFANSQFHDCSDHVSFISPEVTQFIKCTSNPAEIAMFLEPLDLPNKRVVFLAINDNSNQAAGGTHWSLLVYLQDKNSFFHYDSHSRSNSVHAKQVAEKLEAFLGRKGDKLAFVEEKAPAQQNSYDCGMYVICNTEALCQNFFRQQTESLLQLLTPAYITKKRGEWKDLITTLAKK
PPC-1+TRAIL kill: compounds killing PPC-1 cancer cells with TRAIL present, primary screen, TRAIL potentiator project, ATPLite luminescence, uHTS; cell killing (% activity), % at 4 µM or 5 µM; PPC-1 cells + TRAIL, ATPLite viability luminescence; AID 1443, 2008; actives 0.41% (n = 220,000);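 active = cell killing above 50% in the first pass at 4 µM, then a duplicate retest at 5 µM averaging 50% or more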
SENP6 block: SENP6 protease inhibitors, primary screen, biochemical, luminescence, uHTS | Sentrin-specific protease 6 (Homo sapiens), Q9GZR1 | Recombinant SENP6 catalytic domain, aminoluciferin luminescence | inhibition, % at 10 µM | actives 1.8% (n = 330,000);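 active = inhibition above about 50% at the single tested dose, limit read from the data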
Target sequence (Q9GZR1 628-1112 limits assumed): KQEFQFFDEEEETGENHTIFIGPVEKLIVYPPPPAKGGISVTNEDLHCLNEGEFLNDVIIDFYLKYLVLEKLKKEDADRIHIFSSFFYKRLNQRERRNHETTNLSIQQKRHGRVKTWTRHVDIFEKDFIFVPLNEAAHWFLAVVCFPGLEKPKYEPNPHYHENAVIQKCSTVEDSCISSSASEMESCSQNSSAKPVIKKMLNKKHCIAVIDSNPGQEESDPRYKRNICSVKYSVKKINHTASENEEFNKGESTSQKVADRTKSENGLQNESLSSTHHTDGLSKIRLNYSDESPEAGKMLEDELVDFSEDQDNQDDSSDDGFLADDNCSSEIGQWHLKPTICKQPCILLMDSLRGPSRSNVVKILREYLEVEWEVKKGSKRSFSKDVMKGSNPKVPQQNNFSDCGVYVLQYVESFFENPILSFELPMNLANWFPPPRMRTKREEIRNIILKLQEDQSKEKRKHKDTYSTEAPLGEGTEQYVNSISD
C8 TRAIL sens: viability loss with TRAIL in NB7+C8 cells, primary screen, TRAIL sensitizer project, cell-based, ATPlite luminescence; inhibition (viability loss, TRAIL sensitization), % at 10 µM; actives 1% (n = 360,000); AID 624354, 2012;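 active = compounds causing at least 50% loss of cell viability in the single-dose screen, relative to plate controls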
SENP8 block-2: SENP8 protease inhibitors, primary screen, biochemical, luminescence; actives 1.2% (n = 330,000); inhibition, % at 10 µM; purified SENP8, Z-RLRGG-aminoluciferin cleavage; Sentrin-specific protease 8 (Homo sapiens), Q96LD8; AID 2540, 2010; in the data active = inhibition above about 50%
SENP7 block: SENP7 protease inhibitors, primary screen, biochemical, luminescence, uHTS; recombinant SENP7, Z-RLRGG-aminoluciferin luminescence, 40 min; AID 434973, 2010; Sentrin-specific protease 7 (Homo sapiens), Q9BQF6; actives 1.5% (n = 330,000); inhibition, % at 5 µM;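 active = inhibition above about 50% at the single test dose, limit read from the data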
SENP8 inh conf: human SENP8 protease inhibitors, confirmation, biochemical, Nedd8 protein substrate, single concentration | shares compounds with SENP8 block-1 | actives 15% (n = 1,400) | purified SENP8, Nedd8-AMC/pro-Nedd8 cleavage fluorescence, 30 min | AID 624319, 2012 | inhibition, % at 25 µM; in the data active = inhibition mostly above about 39%, no sharp cut-off; inactive = mostly below about 34%
Large screens that a line does not name were inactive (follow-up assays come after a bar, where shown); ! = a repeat was not active.

CCCn1cnnc1CNC(=O)[C@H]1O[C@@H](n2ccc(=O)[nH]c2=O)[C@H](O)[C@@H]1O	none (no result: PPC-1+TRAIL kill, SENP6 block, SENP8 block-2, SENP7 block)
Cc1cc(-c2ccccc2)nc(N/N=C/c2cccnc2)n1	none
O=c1[nH]c(=S)[nH]c2c1C(c1cccc(C(F)(F)F)c1)OC(CCc1ccccc1)C2 (stereo not drawn)	none (no result: PPC-1+TRAIL kill, SENP6 block, SENP8 block-2, SENP7 block)
CC(=O)Oc1ccc(Cl)cc1/C=C/c1ccc2ccccc2n1	none
ON=Cc1ccnc2ccccc12	none (no result: PPC-1+TRAIL kill, SENP6 block, SENP8 block-2, SENP7 block)
Cc1ccccc1C(=O)N1CCN(c2ccc(NC(=O)c3ccc([N+](=O)[O-])o3)cc2)CC1	SENP8 block-1 39, C8 TRAIL sens 71 (no result: PPC-1+TRAIL kill) | SENP8 inh conf inactive
C=CCN1C=CC(=C/C=C(/C#N)C(=O)OCC)C=C1	SENP8 block-1 61, C8 TRAIL sens 49 | SENP8 inh conf inactive
CCn1c(C)cc(/C=C2/SC(=O)N(C(C)C(=O)OC)C2=O)c1C (stereo not drawn)	none
CC1(c2nc3ccccc3[nH]2)c2ccccc2C(=O)N1Cc1ccccn1 (stereo not drawn)	none (no result: PPC-1+TRAIL kill, SENP6 block, SENP8 block-2, SENP7 block)
CCc1nnc(NC(=O)Cc2cc(OC)c(OC)c(OC)c2)s1	none
Clc1ss/c(=N\c2ccccn2)c1Cl	SENP8 block-1 49 | SENP8 inh conf inactive
COC(=O)CSc1nnc(CNc2ccc(OC)cc2)n1C	SENP8 block-1 69 | SENP8 inh conf inactive
CCCCCCCc1ccc(-c2ccc(O)cc2)nc1	none
O=C(c1ccc(N2CCCC2)c([N+](=O)[O-])c1)N1CCc2ccccc2C1	SENP8 block-1 50 (no result: PPC-1+TRAIL kill) | SENP8 inh conf inactive
CC(C)NC(=O)C1(C)CN(S(C)(=O)=O)CC(=O)N1C1CCCCCC1 (stereo not drawn)	none (no result: PPC-1+TRAIL kill, SENP6 block, SENP8 block-2, SENP7 block)
COc1ccc(N2C(=O)Cc3ccccc3C2=O)cc1	SENP8 block-1 84 (no result: PPC-1+TRAIL kill) | SENP8 inh conf inactive
COc1ccc(C(C)=O)c(Oc2ccc(S(=O)(=O)N3CCOCC3)cn2)c1	none (no result: PPC-1+TRAIL kill)
CSCC(CO)NS(=O)(=O)c1ccc(C)cc1 (stereo not drawn)	none
Cc1ccc(N2CCN(S(=O)(=O)c3ccc4oc(=O)ccc4c3)CC2)cc1Cl	none (no result: PPC-1+TRAIL kill)
CN(C)CCN(C(=O)c1ccc(N2C(=O)CCC2=O)cc1)c1nc2cc3c(cc2s1)OCO3	SENP8 block-1 59 | SENP8 inh conf 48
COc1ccc(Nc2nc(N)nc(CN3CCc4ccccc4C3)n2)cc1	SENP8 block-1 44 | SENP8 inh conf inactive
CCN(CC(=O)Nc1c(F)cccc1F)C(=O)CCCN1C(=O)c2cccc3cccc(c23)C1=O	none (no result: PPC-1+TRAIL kill, SENP6 block, SENP8 block-2, SENP7 block)
CCOP(=O)(OCC)C(NC(=O)c1cccs1)c1ccccc1 (stereo not drawn)	none (no result: PPC-1+TRAIL kill)
O=C(NNc1ccccc1)Nc1cc(Cl)ccc1Cl	SENP8 block-1 48 (no result: PPC-1+TRAIL kill, SENP6 block, SENP8 block-2, SENP7 block) | SENP8 inh conf inactive
COc1ccc(/C=N/N=C2/CC(C)(C)Cc3n[nH]c(=O)cc32)cc1	SENP8 block-1 44 | SENP8 inh conf inactive
Cc1ccc(C(=O)O/N=C\c2ccc(N3CCOCC3)c([N+](=O)[O-])c2)cc1	none
Cc1cc(C)cc(Nc2ccc([N+](=O)[O-])nc2[N+](=O)[O-])c1	SENP8 block-1 41 | SENP8 inh conf inactive
COc1ccc(-c2ncncc2-c2csc(C)n2)c(O)c1OC	none
NC(=O)CC(NC(=O)c1ccccc1)c1ccc(NCCc2ccc(Cl)cc2)c([N+](=O)[O-])c1 (stereo not drawn)	SENP8 block-1 44 | SENP8 inh conf inactive
O=C(/C=C/c1ccccc1)Nc1cc(NC(=O)/C=C/c2ccccc2)cc(C(=O)O)c1	none (no result: PPC-1+TRAIL kill)
COc1cc(OC)c(C(=O)Nc2cccnc2)cc1OC	none (no result: PPC-1+TRAIL kill)
CN(CC(=O)Nc1ccc(Cl)c(C(F)(F)F)c1)C(=O)c1ccccc1SCC(=O)N1CCCC1	none (no result: PPC-1+TRAIL kill, SENP6 block, SENP8 block-2, SENP7 block)
COCCCN1C(=O)C(=O)/C(=C(/O)c2ccc(S(=O)(=O)N3CCCCC3)cc2)C1c1ccc(O)cc1 (stereo not drawn)	SENP8 block-1 45 (no result: PPC-1+TRAIL kill) | SENP8 inh conf inactive
CC1(C)SC(=S)N(/N=C/c2ccccc2)C1N(O)C(=O)Nc1ccc([N+](=O)[O-])cc1 (stereo not drawn)	SENP8 block-1 44 | SENP8 inh conf inactive
CCCNC(=O)CN(C)C(=O)c1n[nH]c2ccccc12	SENP8 block-1 43 | SENP8 inh conf inactive
COc1cc(NC(=O)c2ccc([N+](=O)[O-])o2)ccc1NC(=O)c1ccco1	SENP8 block-1 44 (no result: PPC-1+TRAIL kill) | SENP8 inh conf inactive
C=CCn1ccc(=NC=C(C#N)C#N)c2ccccc21	SENP8 block-1 45 | SENP8 inh conf inactive
O=C(CNc1ccc2c(c1)OCO2)N/N=C\c1cn(Cc2ccccc2)c2ccccc12	SENP8 block-1 44 | SENP8 inh conf inactive
COc1ccc2cc3[n+](cc2c1OC)CCc1cc2c(cc1-3)OCO2	SENP8 block-1 53! | SENP8 inh conf inactive
Cc1ccc2oc(-c3ccc(C)c(NC(=O)Cc4cccs4)c3)nc2c1	none
Cn1c(SCc2ccccn2)nnc1-c1ccccc1	none
CC(C)(C)NC(=O)COC(=O)CCC(=O)c1cccs1	none
CCc1ccc(S(=O)(=O)N2CCN(c3ccccc3OC)CC2)cc1	none (no result: PPC-1+TRAIL kill)
CCC(C)[C@H](NS(=O)(=O)c1ccc(C)cc1)C(=O)N1CCC(C(=O)N2CCC(C(=O)OC)CC2)CC1 (stereo partly drawn)	SENP8 block-1 46 (no result: PPC-1+TRAIL kill) | SENP8 inh conf inactive
COCCNC(=S)NN=C1CCCCC1	SENP8 block-1 46 | SENP8 inh conf inactive
COc1ccc(/C=N/N2C(=O)CSC2=S)cc1	none
O=C(Nc1nc2ccccc2[nH]1)C1CCCO1 (stereo not drawn)	none
COC(=O)c1[nH]cnc1C(=O)c1ccccc1	SENP8 block-1 54 | SENP8 inh conf inactive
COC(=O)CCCC1=CC2=CC(=O)C(C)(OC(=O)c3cccs3)C(=O)C2=CN1CCc1ccccn1 (stereo not drawn)	SENP8 block-1 40 | SENP8 inh conf 60
O=c1oc2cc(OCc3c(F)cccc3Cl)ccc2cc1-c1ccccn1	none (no result: PPC-1+TRAIL kill)
CC(Cc1cccs1)NC(=O)Nc1ccc(Cl)c(Cl)c1 (stereo not drawn)	none
CC1=[N+](C)N(c2ccccc2)C(=O)C1N=C/C=C/c1ccccc1 (stereo not drawn)	SENP8 block-1 42 | SENP8 inh conf inactive
CCC(C)C(=O)N1CCc2cc(-c3csc(N)n3)ccc21 (stereo not drawn)	none
COC(=O)C(NC(C)=O)(Nc1ccc(C)cn1)C(F)(F)F (stereo not drawn)	none
